Assay results taken from paper PMC4336329 (PLoS ONE, 2015).
Hit rate of the full screen: of about 310,000 compounds, about 14,000 (4.5%) showed an effect of 50% or more. The effect is printed as a negative number. Only a selection was taken, and strong results are over-represented in it overall.

target: human ether-à-go-go-related gene (hERG) potassium channel (human, UniProt Q12809); assay: primary screen, population patch clamp on CHO cells stably expressing hERG; higher = less effect of the substance
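Also: peak tail current of the secondary pulse compared with the same well before compound.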

Sequence of human ether-à-go-go-related gene (hERG) potassium channel (Q12809 whole entry, looked up): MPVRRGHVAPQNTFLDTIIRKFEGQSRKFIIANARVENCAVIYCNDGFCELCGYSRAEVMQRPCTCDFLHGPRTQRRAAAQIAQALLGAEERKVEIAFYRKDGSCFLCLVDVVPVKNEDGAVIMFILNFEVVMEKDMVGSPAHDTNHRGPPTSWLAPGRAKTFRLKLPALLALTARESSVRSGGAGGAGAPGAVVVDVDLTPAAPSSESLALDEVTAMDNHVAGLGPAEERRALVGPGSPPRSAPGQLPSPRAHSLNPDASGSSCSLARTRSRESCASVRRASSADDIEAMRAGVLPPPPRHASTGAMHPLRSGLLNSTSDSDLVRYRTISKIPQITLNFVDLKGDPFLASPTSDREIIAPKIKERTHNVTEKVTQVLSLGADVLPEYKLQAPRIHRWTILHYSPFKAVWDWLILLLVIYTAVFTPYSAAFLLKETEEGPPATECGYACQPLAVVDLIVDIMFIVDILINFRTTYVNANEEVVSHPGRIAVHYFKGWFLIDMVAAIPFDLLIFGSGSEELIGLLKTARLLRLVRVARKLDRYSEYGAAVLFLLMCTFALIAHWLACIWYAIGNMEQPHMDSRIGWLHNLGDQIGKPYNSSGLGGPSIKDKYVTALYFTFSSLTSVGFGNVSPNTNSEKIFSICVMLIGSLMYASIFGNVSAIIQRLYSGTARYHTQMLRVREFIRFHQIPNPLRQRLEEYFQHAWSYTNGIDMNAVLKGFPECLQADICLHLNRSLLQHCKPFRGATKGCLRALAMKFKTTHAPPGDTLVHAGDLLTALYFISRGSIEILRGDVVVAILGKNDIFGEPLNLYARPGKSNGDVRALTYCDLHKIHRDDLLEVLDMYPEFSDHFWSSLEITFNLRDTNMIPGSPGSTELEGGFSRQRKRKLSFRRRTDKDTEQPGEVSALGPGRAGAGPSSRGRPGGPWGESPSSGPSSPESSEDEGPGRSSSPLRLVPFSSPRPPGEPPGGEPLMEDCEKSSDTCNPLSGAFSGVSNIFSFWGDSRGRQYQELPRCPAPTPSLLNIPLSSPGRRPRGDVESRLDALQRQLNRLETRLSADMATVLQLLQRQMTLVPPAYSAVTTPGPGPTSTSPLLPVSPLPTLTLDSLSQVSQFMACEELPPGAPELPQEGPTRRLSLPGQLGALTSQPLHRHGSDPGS

Structure (SMILES) | hERG current change (%, negative = inhibition) at 10uM
O=C(/C=C/c1ccccc1)N1CCN(c2ccccn2)CC1 | -42.8%
CC(C)N1CCC(N2CCN(CCCn3cccn3)CC2CCO)CC1 (centres unmarked) | -28%
COc1ccccc1-c1nnc(NC(=O)c2ccc(S(=O)(=O)N3CCCC3)cc2)o1 | -17.3%
CCN1C(=O)C(=Cc2c(C)n(CC(=O)NCC3CCCO3)c3ccccc23)C(=O)N(CC)C1=S (centres unmarked) | 27.5%
Cc1ccc(-n2ncc3c2ncn2c(C)nnc32)cc1C | -10.5%
COc1ccc(NC2=CC(=O)CC(C)(C)C2)cc1 | 7.6%
Cc1ccc(S(=O)(=O)NNC(=O)C(=O)NNS(=O)(=O)c2ccc(C)cc2)cc1 | -1.99%
CN(C)c1ccc(NC(=O)CN2CCN(CC(=O)Nc3ccc(F)cc3)CC2)cc1 | -77.1%
COc1cc2c(cc1OC)CN(CC(O)c1ccccc1)CC2 (centres unmarked) | 14.4%
CCOc1cnn(-c2cc(Oc3ccc(C)cc3)ncn2)c(=O)c1Cl | -12.4%
Brc1c(CSc2nc3ccccc3o2)nc2ncccn12 | -51.8%
Cc1ccc(CNC(=O)Cn2cccc2C(=O)c2ccccc2C)cc1 | -7.1%
CN(C)c1ccc(C(=S)N2CCN(c3ccc([N+](=O)[O-])cc3)CC2)cc1 | -18.7%
O=C1COc2ccc(C(=O)COC(=O)CNC(=O)C3CCCCC3)cc2N1 | -7.17%
COCCCNC(=O)c1cc(Sc2ccc(F)cc2)nc2ccccc12 | -26.9%
CCOc1ccc(C(=O)NCC(=O)NCC(c2ccc(OC)cc2)N2CCCC2)cc1 (centres unmarked) | -4.71%
COc1ccccc1-c1ccc(Nc2ccc(C(=O)N3CCOCC3)cc2)nn1 | -20.1%
COc1ccc(N2CCN(C(=O)C(=O)c3cn(CC(=O)N4CCOCC4)c4ccccc34)CC2)cc1 | 2.05%
COc1ccc(C(=O)N/N=C/c2ccc(OC)c(CN3CCN(c4ccc(F)cc4)CC3)c2)cc1 | -74.2%
COCCCNC(=O)c1ccc2nc3ccccc3c(=O)n2c1 | 14.7%
C=CCn1cc(C=C2C(=O)N(C)C(=O)N(C)C2=O)c2ccccc21 | 23.9%
COCCNS(=O)(=O)c1ccc(Cl)c(C(=O)NC2CCN(Cc3ccccc3)CC2)c1 | -1.21%

Structure (SMILES) | hERG current change (%, negative = inhibition) at 10uM
COc1cccc(NC(C(=O)Nc2cccc(C(C)=O)c2)c2ccccc2)c1 (centres unmarked) | -7.56%
Cc1ncc([N+](=O)[O-])n1CCOC(=O)Nc1ccc(Cl)c(Cl)c1 | 1.07%
O=C(N/N=C/c1cccc([N+](=O)[O-])c1)C1CC(=O)N(c2ccc(Br)cc2)C1 (centres unmarked) | -46.6%
Cc1cccc(CN2CCC(n3nccc3NC(=O)CCCc3ccccc3)CC2)n1 | -20.2%
COc1ccc(N(C(=O)c2ccc3c(c2)OCO3)C2C=CS(=O)(=O)C2)c(OC)c1 (centres unmarked) | -22.3%
Cc1ccc2nc3c(cc(C(=O)NCC4CCCO4)c(=N)n3CCCOC(C)C)c(=O)n2c1 (centres unmarked) | -71.8%
COc1ccc(CCNC(=O)C(=O)Nc2ccc3nc4n(c(=O)c3c2)CCCCC4)cc1OC | -27.3%
COCCNC(=O)CN1C(=O)COc2ccc(S(=O)(=O)N3CCCCCC3)cc21 | 20.3%
Cc1nc(Sc2nnnn2-c2ccccc2)c(C#N)c(C)c1C | -21.3%
COC(=O)c1ccc(NC(=O)CCN2CCN(CCC(=O)Nc3ccc(C(=O)OC)cc3)CC2)cc1 | -15.4%
CN(C)C(CNC(=O)c1cc(S(=O)(=O)N(C)c2ccccc2)ccc1Cl)c1ccccc1 (centres unmarked) | -39.6%
COc1cc(C(C)=O)ccc1OCC(O)CN1CCN(c2cc(C)cc(C)c2)CC1 (centres unmarked) | -56.2%
CCOC(=O)C1CCN(C(=O)c2cccc(S(=O)(=O)N3CCc4ccccc43)c2)CC1 | -56.4%
CN(C)CCCn1cnc2c(c1=N)C(c1ccccc1)c1ccc3ccccc3c1O2 (centres unmarked) | -75.9%
COc1ccc(-c2noc(C(=O)NCc3ccccc3Cl)n2)cc1OC | 0.607%
CCN(C(=O)c1ccc(C)c(Br)c1)c1ccccc1 | -20.5%
COc1ccc(C2C(C(C)=O)=C(O)C(=O)N2CCc2c[nH]c3ccccc23)cc1 (centres unmarked) | 13.7%
O=C(Cn1cc(-c2nnnn2-c2ccc(Cl)cc2)c(=O)c2ccccc21)c1ccccc1 | 4.29%
Cc1cc(C)cc(C(=O)OCC(=O)Nc2ncccn2)c1 | -0.75%
Cc1cccc(NC(=O)NC2(C)CCS(=O)(=O)C2)c1 (centres unmarked) | 6.52%
Cc1cc(C)cc(-n2ncc3c2CCCC3NC(=O)c2cc(C)[nH]n2)c1 (centres unmarked) | -67.5%
CCOC(=O)c1c(NC(=O)CSc2nnc(C)s2)sc2c1CCC(C)C2 (centres unmarked) | 21.5%
